Measurements published in PubChem BioAssay (Tox21).
“And” between values parts separate entries of the source, which are not always exact repeats. Equal values may be shown once. Inconclusive results are not listed. Where a structure was tested more than once in an assay, its records may differ in their call. The source made the active and inactive calls. The call rests on the fitted dose curve; in most records, active means well fitted curve in the direction sought with a large enough effect in the repeat runs; inconclusive means weak or mixed curves; inactive means no such curve, though single readings can be large; an effect the other way counts as inactive or inconclusive.

Legend:
[1] = qHTS RealTime-Glo MT Cell Viability Assay in HEK293 cells - 16 hour (AID 1224872); further: nearly all actives have a fitted effect of over 50% in size; further: potency means the concentration at half of the fitted maximal effect
In short: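 HEK293 cells were seeded at 600 cells/well together with NanoLuc luciferase and cell-permeant prosubstrate, preincubated 5 h at 37 C/5% CO2, then given compound in DMSO by pintool. Luminescence from viable-cell prosubstrate reduction was read repeatedly over 40 h.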

[2] = qHTS RealTime-Glo MT Cell Viability Assay in HepG2 cells - 8 hour (AID 1224873); further: nearly all actives have a fitted effect of over 55% in size; further: potency means the concentration at half of the fitted maximal effect
In short: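 HepG2 cells (600/well) mixed with RealTime-Glo MT reagent, settled 5 h at 37 C/5% CO2 before compound addition. Nonlytic NanoLuc luminescence from viable-cell prosubstrate reduction read repeatedly during 40 h treatment at 37 C.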

[3] = qHTS RealTime-Glo MT Cell Viability Assay in HEK293 cells - 40 hour (AID 1224874); details: RealTime-Glo luminescence; max response: stronger effect = lower value; further: nearly all actives have a fitted effect of over 50% in size; further: potency means the concentration at half of the fitted maximal effect
In short: (§1)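 Tox21 screen in HEK293 using RealTime-Glo MT chemistry, with cells and reagent co-dispensed. Luminescence proportional to viable cell number was captured at intervals during 40 h compound exposure at 37 C.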

[4] = A CellTox Green Cytotoxicity Assay to monitor cytotoxicity in HEK293 cells - 24 hour (AID 1224875); further: nearly all actives have a fitted effect of over 45% in size; further: potency means the concentration at half of the fitted maximal effect
In short: (§2)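 Seeding of HEK293 cells together with cytotoxicity dye preceded a 5 h incubation at 37 C/5% CO2. Test compounds in DMSO were then added and fluorescence monitored across 40 h.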

[5] = A CellTox Green Cytotoxicity Assay to monitor cytotoxicity in HepG2 cells - 16 hour (AID 1224876); further: nearly all actives have a fitted effect of over 45% in size; further: potency means the concentration at half of the fitted maximal effect
In short: (§3)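 Nonlytic assay: viable cells exclude the dye, so fluorescence scales with cell death. HepG2 at 600 cells/well, compounds added after 5 h, signal read across 40 h.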

[6] = qHTS RealTime-Glo MT Cell Viability Assay in HepG2 cells - 32 hour (AID 1224877); further: nearly all actives have a fitted effect of over 55% in size; further: potency means the concentration at half of the fitted maximal effect
In short: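 HepG2 cells were seeded at 600 cells/well together with NanoLuc luciferase and a cell-permeant prosubstrate, preincubated 5 h at 37 C/5% CO2, then pin-dosed with compounds in DMSO. Nonlytic luminescence from viable cells was read at each time point.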

[7] = A CellTox Green Cytotoxicity Assay to monitor cytotoxicity in HepG2 cells - 24 hour (AID 1224878); further: nearly all actives have a fitted effect of over 45% in size; further: potency means the concentration at half of the fitted maximal effect
In short: as §3

[8] = A CellTox Green Cytotoxicity Assay to monitor cytotoxicity in HepG2 cells - 40 hour (AID 1224879); further: nearly all actives have a fitted effect of over 40% in size; further: potency means the concentration at half of the fitted maximal effect
In short: as §3

[9] = qHTS RealTime-Glo MT Cell Viability Assay in HEK293 cells - 0 hour (AID 1224880); further: top concentration of the series differs between compounds; nearly all actives have a fitted effect of over 45% in size
In short: as §1

[10] = A CellTox Green Cytotoxicity Assay to monitor cytotoxicity in HEK293 cells - 32 hour (AID 1224881); further: nearly all actives have a fitted effect of over 40% in size; further: potency means the concentration at half of the fitted maximal effect
In short: as §2
On the % scale 0 is the no-effect control and ±100 the full control effect.

Cc1ccc(CCl)cc1
inactive: Potency [1] | Potency [2] | max response [3] 2.72% | Potency [4] | Potency [5] | Potency [6] | Potency [7] | Potency [8] | Potency [9] | Potency [10]

BrCC(Br)c1ccccc1 (stereo not given)
inactive: Potency [1] | Potency [2] | max response [3] 1.25% | Potency [4] | Potency [5] | Potency [6] | Potency [7] | Potency [8] | Potency [10]

CCCSP(=O)(OCC)SCCC
inactive: Potency [1] | Potency [2] | max response [3] -0.268% | Potency [4] | Potency [5] | Potency [6] | Potency [7] | Potency [8] | Potency [10]

Oc1ccc(I)cc1
inactive: Potency [1] | Potency [2] | max response [3] -9.46% | Potency [4] | Potency [5] | Potency [6] | Potency [7] | Potency [8] | Potency [10]

C[C@H]1CC[C@@H]2[C@@H](C)[C@H]3[C@H](C[C@H]4[C@@H]5CC=C6CC(O[C@@H]7O[C@H](CO)[C@H](O)[C@H](O[C@@H]8O[C@H](CO)[C@@H](O)[C@H](O)[C@H]8O)[C@H]7O[C@H]7O[C@@H](C)[C@H](O)[C@@H](O)[C@H]7O)CC[C@]6(C)[C@H]5CC[C@]34C)N2C1 (stereo not given in full)
active: Potency [1] 12.7 µM | Potency [2] 45.1 µM | Potency [3] 14.3 µM | Potency [4] 4.51 µM | Potency [5] 22.6 µM | Potency [6] 50.6 µM | Potency [7] 11.3 µM | Potency [8] 22.6 µM | Potency [10] 5.06 µM

C=COCCCl
inactive: Potency [1] | Potency [2] | max response [3] 15.2% | Potency [4] | Potency [5] | Potency [6] | Potency [7] | Potency [8] | Potency [9] | Potency [10]

CCCCCCCCCCCCCCCC[N+](C)(C)C
active: Potency [1] 10.6 µM and 21.9 µM | Potency [3] 8.4 µM and 21.9 µM and 9.52 µM | Potency [4] 23.7 µM and 43.6 µM and 19 µM | Potency [5] 23.7 µM and 49 µM and 23.9 µM | Potency [6] 43.6 µM and 23.9 µM | Potency [7] 21.1 µM and 23.9 µM | Potency [8] 21.1 µM and 13.8 µM and 21.3 µM | Potency [10] 23.7 µM and 43.6 µM and 23.9 µM
inactive and 49 µM (active): Potency [2]

FC(F)(F)c1cccc(C2=CCN(CCc3ccc4ccccc4c3)CC2)c1
inactive: Potency [1] | Potency [2] | max response [3] 2.33% | Potency [4] | Potency [5] | Potency [6] | Potency [7] | Potency [8] | Potency [10]

O=C/C(Cl)=C(/Cl)C(=O)O
inactive: Potency [1] | Potency [2] | max response [3] 20.3% | Potency [4] | Potency [5] | Potency [6] | Potency [7] | Potency [10]
active: Potency [8] 48.9 µM

C[C@H]1O[C@@H](O[C@H]2[C@@H](O)C[C@H](O[C@H]3[C@@H](O)C[C@H](O[C@H]4CC[C@@]5(C)[C@H](CC[C@@H]6[C@@H]5CC[C@]5(C)[C@@H](C7=CC(=O)OC7)CC[C@]65O)C4)O[C@@H]3C)O[C@@H]2C)C[C@H](O)[C@@H]1O
active: Potency [1] 0.0952 µM | Potency [3] 31.1 nM and 95.2 nM
inactive: Potency [2] | Potency [4] | Potency [5] | Potency [6] | Potency [7] | Potency [8] | Potency [10]

Oc1ccc(C(=C(Cl)Cl)c2ccc(O)cc2)cc1
active: Potency [1] 43.6 µM | Potency [3] 43.6 µM
inactive: Potency [2] | Potency [4] | Potency [5] | Potency [6] | Potency [7] | Potency [8] | Potency [9] | Potency [10]

CC(=O)Nc1ccc2c(c1)Cc1ccccc1-2
inactive: Potency [1] | Potency [2] | max response [3] -12.3% | Potency [4] | Potency [5] | Potency [6] | Potency [7] | Potency [8] | Potency [9] | Potency [10]

c1ccc2cc3c(cc2c1)-c1cccc2cccc-3c12
inactive: Potency [1] | Potency [2] | max response [3] 18.7% | Potency [4] | Potency [5] | Potency [6] | Potency [7] | Potency [9] | Potency [10]

CC(C)OS(C)(=O)=O
inactive: Potency [1] | Potency [2] | max response [3] 0.77% | Potency [4] | Potency [5] | Potency [6] | Potency [7] | Potency [8] | Potency [10]

N#CCCSCCC#N
inactive: Potency [1] | Potency [2] | max response [3] 8.18% | Potency [4] | Potency [5] | Potency [6] | Potency [7] | Potency [8] | Potency [9] | Potency [10]

Fc1ccc(Oc2ccnc3cc(Cl)cc(Cl)c23)cc1
active: Potency [1] 7.76 µM | Potency [3] 9.77 µM
inactive: Potency [2] | Potency [4] | Potency [5] | Potency [6] | Potency [7] | Potency [9] | Potency [10]

CC(=O)/C=C/c1ccc2c(c1)OCO2
inactive: Potency [1] | Potency [2] | max response [3] -11.6% | Potency [4] | Potency [5] | Potency [6] | Potency [9] | Potency [10]
active: Potency [8] 49.2 µM

N#Cc1ccccc1Cl
inactive: Potency [1] | Potency [2] | max response [3] -1.15% | Potency [4] | Potency [6] | Potency [7] | Potency [8] | Potency [9] | Potency [10]

O=[N+]([O-])c1ccc2ccc3cccc4ccc1c2c34
inactive: Potency [1] | Potency [2] | max response [3] -23.8% | Potency [5] | Potency [6] | Potency [7]

Clc1ccc(Oc2ccccc2)cc1
inactive: Potency [1] | Potency [2] | max response [3] -29.2% | Potency [5] | Potency [6] | Potency [7] | Potency [8] | Potency [9]

CCCCN(CCCC)C(=S)[S-].CCCCN(CCCC)C(=S)[S-].[Zn+2]
active: Potency [1] 12.3 µM | Potency [2] 21.9 µM | Potency [3] 11 µM | Potency [4] 21.9 µM | Potency [6] 24.5 µM | Potency [7] 34.7 µM | Potency [8] 24.5 µM | Potency [10] 19.5 µM
inactive: Potency [9]
